NTMT1 inh = NTMT1 methyltransferase inhibition; Potency, µM (series often up to 114 µM), for inactives: top-dose activity change, negative = inhibition, actives largely listed as inhibitors; Q9BV86; NTMT1 MTase-Glo SAH luminescence, purified enzyme; hit rate 2.5% among 59,000;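 also: potency is read from the fitted curve at half-maximal effect; plate controls were DMSO vehicle for no effect and no enzyme for full effect; nearly all actives have a fitted effect of over 65% in size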
GPR32 ag = activates human resolvin D1 receptor GPR32 | O75388 | CHO-K1 GPR32 beta-arrestin PathHunter luminescence, 90 min; zero percent set by DMSO-only wells | activation, % at 76.9 µM | hit rate 2.5% among 48,000 | AID 1346428;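 active = activation of at least 60% and not above a set upper limit, about 1 call in 100 departs from these limits; inconclusive = activation of 40% to 60%, or above that upper limit; inactive = activation under 40%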; also: 0% is about no effect
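Beta-arrestin recruitment read-out: luminescence from complemented beta-Gal in CHO-K1 GPR32 PathHunter cells, measured 1 h after detection reagent at ambient temperature following 90 min compound exposure at 37 °C; DMSO served as basal (EC0) control.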
FH mod = Identification of activators of human fumarate hydratase by quantitative high-throughput screening | hit rate 0.22% among 54,000 | FH coupled MDH/diaphorase resazurin fluorescence, 15 min | Fumarate hydratase, mitochondrial (Homo sapiens), P07954 | AID 1347055, 2019 | Potency, µM (top dose mostly 79.9 µM), inactives show at the top dose activity change, negative = inhibition, most hits filed as inhibitors; also: potency is read from the fitted curve at half-maximal effect; % is scaled to controls: 0 for no effect and ±100 for the full control effect; the screen sought activators but most active calls are inhibition curves; nearly all actives have a fitted effect of over 45% in size
Target sequence (P07954 whole entry, looked up): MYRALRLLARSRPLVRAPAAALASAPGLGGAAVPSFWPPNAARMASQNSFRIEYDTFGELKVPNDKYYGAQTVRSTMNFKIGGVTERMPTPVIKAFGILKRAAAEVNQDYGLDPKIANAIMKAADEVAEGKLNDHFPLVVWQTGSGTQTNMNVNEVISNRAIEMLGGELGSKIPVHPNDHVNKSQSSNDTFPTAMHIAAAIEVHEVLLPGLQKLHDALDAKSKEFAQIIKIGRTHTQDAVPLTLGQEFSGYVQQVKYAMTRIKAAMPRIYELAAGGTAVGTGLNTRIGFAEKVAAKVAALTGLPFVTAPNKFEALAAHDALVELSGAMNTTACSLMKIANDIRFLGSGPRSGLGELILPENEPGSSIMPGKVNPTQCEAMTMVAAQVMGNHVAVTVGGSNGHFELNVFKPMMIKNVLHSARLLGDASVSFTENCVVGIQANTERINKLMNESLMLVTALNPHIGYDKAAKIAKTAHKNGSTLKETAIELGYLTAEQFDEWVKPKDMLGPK
SKOV3 invasion = inhibitors of ovarian cancer cell adhesion and invasion in omental model; SKOV3ip1-GFP adhesion/invasion on 3D omental model, fluorescence; Potency, µM (highest dose often 45.8 µM), for inactives: at the top dose activity change, negative = inhibition, hits mostly inhibitors; hit rate 0.1% among 46,000; AID 1963576;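 also: potency is read from the fitted curve at half-maximal effect; plate controls were DMSO wells for no effect and tomatine positive control wells for full effect; nearly all actives have a fitted effect of over 65% in size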
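qHTS, 4-pt dose (0.36-46 umol/L); SKOV3ip1-GFP, 1,200 cells/well, no FBS; primary omental fibroblast/mesothelial co-culture 48 h pre-grown; 2 h RT + 16 h 37 C; PBS wash, 4% PFA; GFP count 488/509 nm.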
* hit, by the source's call; i = inactive; u = inconclusive; x = not tested or not shown; ! = not confirmed by another sample; [ ] = dose if it differs, or a comment. An excerpt weighted towards active compounds, which were near 3.9% of everything screened. Unless noted, calls follow the shape of the dose curve; as a rule, active = well fitted curve in the direction sought with a large enough effect; inconclusive = small, poorly fitted or top-dose-only effect, or another doubt; inactive = no such curve, though single readings can be large; an effect the other way counts as inactive or inconclusive.

SMILES	NTMT1 inh	GPR32 ag	FH mod	SKOV3 invasion
Cc1cc(NC(=O)CCc2nc3cccnc3n2-c2ccccc2)ccc1Br	-7.3%	65.8*	-10.3%	-9.1%
CCOc1ccccc1C(=O)Nc1cc2c(cc1N1CCCCC1)n(C)c(=O)n2C	x	69.7*	x	i
NC(=O)N1CCC(CC(=O)N2CCC(C3c4ncc(Br)cc4CCc4cc(Cl)cc(Br)c43)CC2)CC1 (configuration not stated)	6.1%[57.5 µM]	x	-21.6%	x
Cc1ccccc1-c1nnn(CC(=O)Nc2sc3c(c2C#N)CCC(C(C)(C)C)C3)n1 (configuration not stated)	7.6%	25.7	-4.3%	i
FC(F)(F)c1cc(-c2ccc(CNc3nc(-c4ccccc4C(F)(F)F)nc4ccsc34)cc2)ccn1	2.3%	x	x	x
CCCCNC(=O)c1ccc(-c2nc(CS(=O)(=O)c3ccc(C)cc3)c(C)o2)cc1	15.0%	69.4*	-10.8%	0.3%
COc1cc(O)c2c(c1)C1=CC(O)C(O)CC1(C)OC2=O (configuration not stated)	4.2%[57.5 µM]	x	3.7%	x
CCOC(=O)c1ccc(NC(=O)c2ccc(-c3cccc(Cl)c3C)o2)cc1	-12.4%	-6.6	-13.9%	i
Cn1cc(Br)c(C2N=C(Nc3nc4ccccc4o3)NC3=C2C(=O)CCC3)n1 (configuration not stated)	5.8%	x	x	x
CCOc1ccccc1C1CC(=O)NC(C)=C1C(=O)OCc1ccc(C)cc1 (configuration not stated)	7.7%	60.5*	-21.2%	8.1%
O=C(Cn1c(SCC(=O)Nc2ccc(F)cc2)nc2ccccc21)NCc1ccccc1Cl	-1.8%	70.1*	6.2%	-11.7%
COc1ccc(Cl)cc1N(C)C(=O)C(=O)Nc1ccc2nc3n(c(=O)c2c1)CCCCC3	-0.2%	80.4*	-8.1%	1.1%
C[C@@H]1C[C@H]2OC(=O)[C@@]3(C)CCC[C@](C)(C23)[C@@]1(O)CCC1=CC(=O)OC1O (some centres not stated)	8.8%[29.8 µM]	x	4.9%[53.3 µM]	x
Cc1cccc(Cn2c(-c3ccccc3)nc3ccccc32)c1	-1.9%	-82.2	-18.6%	-0.7%
Cc1c(C)n(Cc2ccccc2)c2ccc(C(=O)NCc3ccc(OC(C)C)cc3)cc12	-5.0%	-15.9	-17.9%	7.5%
Cc1ccc(CNC(=O)c2ccc(-c3nc(CS(=O)(=O)c4ccc(C)cc4)c(C)o3)cc2)cc1	u	109.8*	u	3.3%
O=C(O)c1ccccc1-c1ccc(/C=c2\sc3nc4cc(Br)cnc4n3c2=O)o1	35.5µM*	x	x	x
C/C=C(\C)C(=O)O[C@@H]1CC2[C@@H](CC=C3C[C@@H](O[C@H]4C[C@H](OC)[C@H](O[C@H]5C[C@H](OC)[C@H](O[C@H]6C[C@H](OC)[C@H](O[C@H]7C[C@@H](OC)[C@H](O[C@@H]8O[C@H](CO)[C@@H](O)[C@H](O)[C@H]8O)[C@@H](C)O7)[C@@H](C)O6)[C@@H](C)O5)[C@@H](C)O4)CC[C@@]32C)[C@@]2(O)CC[C@H](C(C)=O)[C@@]12C (some centres not stated)	5.8%[6.45 µM]	x	4.6%[13.5 µM]	x
CCOC(=O)c1ccc(NC(=O)CSc2nnc(CNC(=O)c3ccc(OC)cc3)n2CC)cc1	79.4µM*	-0.1	-3.5%	i
CCOC(=O)[C@H](CCc1ccccc1)CC1(C(=O)N[C@H]2CCc3ccccc3N(CC(=O)O)C2=O)CCCC1	3.3%[57.5 µM]	x	0.3%	x
CC(C)(C)C1CCc2c(sc(NC(=O)Cn3nnc(-c4ccccc4Cl)n3)c2C#N)C1 (configuration not stated)	7.5%	89.3*	u	i
COc1ccc(C)cc1NC(=O)c1ccc2c(=O)n3c(nc2c1)CCCCC3	79.4µM*	-16.3	-1.1%	-2.0%
Nc1c(-c2ccncc2)cc[nH]c1=O	79.4µM*	x	x	x
Nc1cc(-c2ccncc2)c[nH]c1=O	u	37.1	u	x
CCN(CC)c1cc(C)c2cc(NC(=O)c3ccc(F)cc3Cl)ccc2n1	0.5%	18.1	-19.1%	u
SMILES	NTMT1 inh	GPR32 ag	FH mod	SKOV3 invasion
CC(C)(O)CC[C@@H](O)[C@](C)(O)[C@H]1CC[C@@]2(O)C3=CC(=O)[C@@H]4C[C@@H](O)[C@@H](O)C[C@]4(C)[C@@H]3CC[C@]12C	u	x	2.5%[53.3 µM]	7.1%
COc1ccc(CCNS(=O)(=O)c2ccc(F)c(C(=O)Nc3ccc(Cl)cc3)c2)cc1OC	8.8%	63.6*	-26.0%	-9.1%
Cc1c(C)n(Cc2ccc(-c3ccccc3C(=O)O)cc2)c2ccc(C(=O)N[C@@H](C)c3ccc([N+](=O)[O-])cc3)cc12	31.6µM*!	x	-16.5%	2.6%
COc1cc(OC)cc(C(=O)Nc2ccc3c(c2)OCCO3)c1	31.6µM*	-8.3	-6.5%	i
Cc1ccc(S(=O)(=O)Nc2nc3n(n2)C(c2ccccc2Cl)C=C(c2ccccc2)N3)cc1 (configuration not stated)	12.4%	u	-31.1%	1.3%
O=C(Nc1ccc(S(=O)(=O)Nc2nccs2)cc1)c1cccnc1	15.5%	x	x	x
CCC(=O)N1CCc2cc(S(=O)(=O)CCC(=O)Nc3ccc(Cl)c(C(F)(F)F)c3)ccc21	-6.5%	88.1*	0.8%	i

High-throughput results as filed in PubChem.
